Data from PubChem BioAssay AID760 (NMMLSC, 2007).
Among all 190,000 compounds or so, about 360 (0.19%) were called active. Inconclusive results (about 2%) are left out. Shown is part of a subset that was picked to be rich in actives. A number with no mark means an inactive call.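 The calls were made as follows: active = GTP binding activity at least 20 points away from 100%, either lowered or raised; inconclusive = signal likely due to the compound's own green fluorescence; inactive = the rest.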

target: Ras-related protein Rab-2A (Canis lupus familiaris) (UniProt P61105); experiment: Rab2 wt fluorescent GTP binding changes, either direction – biochemical, dog, bead-based flow cytometry, multiplex, primary screen (AID 760); settings: GST-Rab2 wt beads, Bodipy-GTP binding, at 10 µM;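 also: 0% = beads with excess unlabeled GTP and 100% = no-compound control corrected for plate trend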

**Q.** `CCCC(c1nnnn1C(C)(C)C)N1CCN(Cc2ccccc2)CC1` (stereo not given) was tested. Which GTP binding activity did it give?
**A.** 98%

**Q.** For `O=C(CSc1ccc([N+](=O)[O-])cn1)Nc1ccc(N2CCOCC2)c(Cl)c1`, which GTP binding activity is on record?
**A.** 96%

**Q.** Which GTP binding activity does the source give for `CCN(CC)N=Nc1cccc(NC(C)=O)c1` here?
**A.** 95%

**Q.** `O=C(COC(=O)C12CC3CC(CC(O)(C3)C1)C2)NC12CC3CC(CC(C3)C1)C2` was tested. Which GTP binding activity did it give?
**A.** 100%

**Q.** How did the GTP binding activity turn out when `COc1cc(CN(C)Cc2nc3cc(C(F)(F)F)ccc3c(=O)[nH]2)ccc1OC(F)F` was run?
**A.** 94%

**Q.** With `COc1ccc(S(=O)(=O)N2CCOCC2)cc1NC(=O)CSc1ncnc2ccccc12` as the compound, how does the GTP binding activity read?
**A.** 93%

**Q.** For `CC(Sc1nnnn1C1CCCCC1)C(=O)O` (stereo not given), which GTP binding activity is on record?
**A.** 101%

**Q.** `Cc1nc(N2CCCCC2)sc1C=O` was tested. Which GTP binding activity did it give?
**A.** 105%

**Q.** For `CCOC(=O)c1ccc(NC(=O)C2CC(=O)Nc3nc4ccccc4n32)cc1` (stereo not given), which GTP binding activity is on record?
**A.** 94%

**Q.** For `CCN1CCN(C(=O)CCN2C(=O)c3ccccc3C2=O)CC1`, which GTP binding activity is on record?
**A.** 98%

**Q.** Which GTP binding activity does the source give for `C=CCC(C(=O)c1ccccc1)[N+](C)(C)CC=C` (stereo not given) here?
**A.** 96%

**Q.** `Cc1ccc2cc(CN(c3ccc(C)c(C)c3)S(C)(=O)=O)c(=O)[nH]c2c1` was tested. Which GTP binding activity did it give?
**A.** 98%

**Q.** `CN1C(=O)/C(=C\c2ccc(-c3ccccc3)o2)SC1=S` was tested. Which GTP binding activity did it give?
**A.** 88%

**Q.** With `Cc1ccccc1NCC(=O)N/N=C\c1ccc([N+](=O)[O-])s1` as the compound, how does the GTP binding activity read?
**A.** 98%

**Q.** For `COc1ccc(S(=O)(=O)NCC2CCCN(C(=O)c3occc3C)C2)cc1` (stereo not given), which GTP binding activity is on record?
**A.** 97%

**Q.** Which GTP binding activity does the source give for `O=C(Nc1cccnc1)c1ccc(Cl)cc1[N+](=O)[O-]` here?
**A.** 103%

**Q.** Which GTP binding activity does the source give for `Cc1ccc(-c2nn(-c3cccc(F)c3)cc2CNCCc2ccncc2)o1` here?
**A.** 101%

**Q.** Which GTP binding activity does the source give for `CCOc1ccc(C(C)=O)cc1CSc1nnc(-c2ccncc2)n1CCOC` here?
**A.** 99%

**Q.** How did the GTP binding activity turn out when `Cc1ccc(CSCC(N)C(=O)O)cc1` (stereo not given) was run?
**A.** 97%

**Q.** With `Nc1c(C(=O)O)cnn1-c1ccccc1` as the compound, how does the GTP binding activity read?
**A.** 96%

**Q.** `O=C(OCC1O[C@@H](OC(=O)c2cc(O)c(O)c(O)c2)[C@@H](OC(=O)c2cc(O)c(O)c(O)c2)[C@@H](OC(=O)c2cc(O)c(O)c(O)c2)[C@@H]1OC(=O)c1cc(O)c(O)c(O)c1)c1cc(O)c(O)c(O)c1` (stereo not given in full) was tested. Which GTP binding activity did it give?
**A.** 79% (active)

**Q.** With `N=C1C(c2nc3ccccc3[nH]2)=C(O)CN1NC(=O)c1c[nH]c2ccccc12` as the compound, how does the GTP binding activity read?
**A.** 96%

**Q.** With `Cc1ccc(C(=O)NN(CCC#N)C2=NS(=O)(=O)c3ccccc32)cc1` as the compound, how does the GTP binding activity read?
**A.** 95%

**Q.** With `O=C(O)CCc1nc2cc(Cl)ccc2n(Cc2ccccc2)c1=O` as the compound, how does the GTP binding activity read?
**A.** 98%

**Q.** `Cc1ccc(CSc2nc3[nH]ncc3c(=O)[nH]2)cc1` was tested. Which GTP binding activity did it give?
**A.** 79% (active)

**Q.** How did the GTP binding activity turn out when `O=S(=O)(Nc1cc(S(=O)(=O)N2CCOCC2)ccc1N1CCCC1)c1cccs1` was run?
**A.** 98%

**Q.** Which GTP binding activity does the source give for `CCN(C(=O)COC(=O)c1cc(S(=O)(=O)N2CCc3ccccc32)ccc1OC)C1CCS(=O)(=O)C1` (stereo not given) here?
**A.** 96%

**Q.** Which GTP binding activity does the source give for `Cc1ccc(NC(=O)c2ccccn2)cc1S(=O)(=O)N1CCOCC1` here?
**A.** 99%

**Q.** `Cc1nnsc1C(=O)Nc1cccc(Cl)c1C` was tested. Which GTP binding activity did it give?
**A.** 95%

**Q.** `CC(C)NC(=O)NC(=O)CSc1nnc(-c2ccccc2F)n1N` was tested. Which GTP binding activity did it give?
**A.** 97%

**Q.** With `CCCCOc1ccc(N(CC(=O)NC(C)C)C(=O)CCC(=O)Nc2ccccn2)cc1` as the compound, how does the GTP binding activity read?
**A.** 97%

**Q.** With `COc1ccc(CCNC(=O)CCn2c(=O)c3ccccc3n(CC(=O)NCC3CCCO3)c2=O)cc1OC` (stereo not given) as the compound, how does the GTP binding activity read?
**A.** 96%

**Q.** `O=C1CCC(=O)N1c1ccc(NCCc2ccccc2F)c([N+](=O)[O-])c1` was tested. Which GTP binding activity did it give?
**A.** 101%

**Q.** `COc1ccc(Cl)cc1N(CC(=O)N/N=C/c1ccc(OCC(N)=O)cc1)S(C)(=O)=O` was tested. Which GTP binding activity did it give?
**A.** 99%

**Q.** How did the GTP binding activity turn out when `CSc1ccc(CNCCN2CCOCC2)cc1` was run?
**A.** 96%

**Q.** With `CCN(CC(=O)NC(=O)NCc1ccccc1)Cc1nc2ccccc2c(=O)[nH]1` as the compound, how does the GTP binding activity read?
**A.** 101%

**Q.** For `COc1ccc(C(=O)CSc2nnnn2C)c(OC)c1`, which GTP binding activity is on record?
**A.** 98%

**Q.** For `CCOC(=O)c1ccc(Nc2cc(C)nc3nc(C)nn23)cc1`, which GTP binding activity is on record?
**A.** 98%

**Q.** With `COc1ccc(N2CCN(C(=O)CNS(=O)(=O)c3ccc(C)c(C)c3)CC2)cc1` as the compound, how does the GTP binding activity read?
**A.** 96%

**Q.** Which GTP binding activity does the source give for `CNC(=S)N1CCC(NC(=O)C(Cc2ccc(F)cc2)NC(C)=O)CC1` (stereo not given) here?
**A.** 99%

**Q.** For `CCCSc1nc2[nH]ncc2c(=O)[nH]1`, which GTP binding activity is on record?
**A.** 99%

**Q.** With `CCN(CC)S(=O)(=O)c1ccc(N2CCCC2)c(NS(=O)(=O)c2cccs2)c1` as the compound, how does the GTP binding activity read?
**A.** 94%

**Q.** With `Cc1ccnc2nc(C(=O)OCC(=O)N(CC(C)C)CC(C)C)nn12` as the compound, how does the GTP binding activity read?
**A.** 97%

**Q.** `Cc1cc(C)n(CC(=O)Nc2ccc([N+](=O)[O-])cc2)n1` was tested. Which GTP binding activity did it give?
**A.** 96%

**Q.** For `COc1cccc2c1OCC(CN1CCN(C3CCCCC3)C(CCO)C1)=C2` (stereo not given), which GTP binding activity is on record?
**A.** 100%

**Q.** For `CCOC(=O)C1(Cc2ccccc2C(F)(F)F)CCN(C(=O)c2cc(C)n(C)n2)CC1`, which GTP binding activity is on record?
**A.** 98%

**Q.** For `Cc1cc(OCC(=O)NC2CCN(C)CC2)ccc1[N+](=O)[O-]`, which GTP binding activity is on record?
**A.** 98%

**Q.** `Cc1ccccc1CC1(CO)CCCN(Cc2ccc3c(c2)OCCO3)C1` (stereo not given) was tested. Which GTP binding activity did it give?
**A.** 99%

**Q.** `CCOC(=O)c1oc2c(CN3CCN(CCO)CC3)c(O)c(CC)cc2c(=O)c1-c1nc2ccccc2s1` was tested. Which GTP binding activity did it give?
**A.** 99%

**Q.** `CC(=O)NC1C(OCc2ccccc2)OC(COC(C)=O)C(OC(C)=O)C1OC(C)=O` (stereo not given) was tested. Which GTP binding activity did it give?
**A.** 100%
